CendR NRP1 mod = NRP-1/CendR interaction modulation; FAM-RPARPAR peptide binding to NRP-1, fluorescence polarization; inhibition, % at 25 µM; actives 0.85% (n = 360,000); AID 602438;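 active means inhibition or corrected inhibition above about 18%, plus a signal ratio from 0.5 to 1.5, limit read from the data, passing the limit was not always enough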
MEKK3 PB1 HTS = modulators (inhibitors or enhancers) of MEK5 binding to human MEKK3 PB1 domain. Q99759. bead-based flow cytometry, Alexa488-MEK5 binding to MEKK3; actives lie on both sides; 0 = blocked by unlabeled MEK5, 100 = vehicle. binding response (% of control), % at 10 µM. actives 1.4% (n = 290,000). AID 1529;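 active means binding response more than 3 SD above or below the average of its plate-row segment, actives on both sides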;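 further: Alexa488 bead fluorescence after subtracting the streptavidin-only scavenger bead signal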
Target sequence (Q99759 whole entry, looked up, the tested form may be a part): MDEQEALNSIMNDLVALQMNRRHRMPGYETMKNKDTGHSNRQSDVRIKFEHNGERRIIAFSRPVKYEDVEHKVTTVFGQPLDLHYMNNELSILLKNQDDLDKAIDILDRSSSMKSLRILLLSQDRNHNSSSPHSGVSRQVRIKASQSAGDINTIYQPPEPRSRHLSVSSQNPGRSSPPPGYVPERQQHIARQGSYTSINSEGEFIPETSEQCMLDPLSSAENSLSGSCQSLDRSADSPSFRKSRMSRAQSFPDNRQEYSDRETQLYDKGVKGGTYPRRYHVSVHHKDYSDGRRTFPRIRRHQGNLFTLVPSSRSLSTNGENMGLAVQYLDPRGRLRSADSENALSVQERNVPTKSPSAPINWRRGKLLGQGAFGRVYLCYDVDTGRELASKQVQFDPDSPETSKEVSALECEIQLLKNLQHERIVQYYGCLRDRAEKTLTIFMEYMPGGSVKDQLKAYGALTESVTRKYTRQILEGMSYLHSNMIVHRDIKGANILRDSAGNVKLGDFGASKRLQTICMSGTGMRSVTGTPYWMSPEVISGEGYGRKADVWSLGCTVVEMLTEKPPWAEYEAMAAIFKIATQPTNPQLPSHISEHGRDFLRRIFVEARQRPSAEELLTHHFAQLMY
MEKK2 mut-MEK5 = signal of MEK5 binding to mutant human MEKK2 PB1 domain; bead flow cytometry, Alexa488-MEK5 binding to MEKK2 mutant; percent response, % at 10 µM; actives 0.35% (n = 290,000); AID 1530; in the data active means percent response above about 24%, passing the limit was not always enough
SKN-1 block = blocks SKN-1 activity in C. elegans; C. elegans VP596 Pgst-4::GFP/RFP ratio, acrylamide-induced, 24 h; inhibition, % at 21.8 µM; actives 0.49% (n = 360,000); AID 624304;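 active means interference check ratio from 0.5 to 1.5 plus GFP to RFP signal ratio inhibition reaching or exceeding a fixed threshold, cut at about 30% in these data, passing the limit was not always enough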
MEKK2 WT-MEK5 = raises or lowers MEK5 binding to wildtype human MEKK2 PB1 domain; AID 1531; bead flow cytometry, Alexa488-MEK5 binding to MEKK2 WT; actives lie on both sides; binding response (% of control), % at 10 µM; actives 1.1% (n = 290,000); Q9Y2U5; in the data active means binding response below about 67% or above about 130%
MEKK2wt confirm = raises or lowers MEK5 binding to wildtype human MEKK2, retest | shares compounds with MEKK3 PB1 HTS | bead flow cytometry, Alexa488-MEK5 binding to MEKK2 WT; actives lie on both sides | binding response (% of control), % at 10 µM | actives 2.4% (n = 5,900) | AID 1892; in the data active means binding response below about 16% or above about 210%; inactive means in between
MEKK2mut confirm = signal of MEK5 binding to mutant human MEKK2, retest | shares compounds with MEKK3 PB1 HTS | bead flow cytometry, Alexa488-MEK5 binding to MEKK2 mutant | percent response, % at 10 µM | actives 2% (n = 5,900) | AID 1893; in the data active means percent response mostly above about 71%, no sharp cut-off; inactive means mostly below about 38%;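 further: higher means compound restores mutant binding toward wildtype level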
MEKK3 confirm = MEKK3-MEK5 PB1 inhibition, single concentration confirmation; binding response (% of control), % at 10 µM; bead flow cytometry, Alexa488-MEK5 binding to MEKK3; hits give low values; actives 1.8% (n = 5,900); shares compounds with MEKK3 PB1 HTS;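 active means binding response below 72% of control, or above a set upper limit, though filed actives all read lower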;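 further: 100% = DMSO only wells and 0% = binding blocked by excess unlabeled MEK5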
Numbers without * were called inactive; x = no result given; ! = not confirmed by another sample; [ ] = remark or other dose. A selection: hits, their analogues and other compounds. The true share with any hit is near 3.2%.

SMILES	CendR NRP1 mod	MEKK3 PB1 HTS	MEKK2 mut-MEK5	SKN-1 block	MEKK2 WT-MEK5	MEKK2wt confirm	MEKK2mut confirm	MEKK3 confirm
O=C1CC(c2ccccc2)=C(c2ccccc2)C1c1ccccc1 (stereo not drawn)	-1	x	x	18	x	x	x	x
CC1CCCCN1C(=O)COc1ccccc1F (stereo not drawn)	3	135*	0	5	113	104	0	103
Cc1cc(SCc2ccccc2)nc(=O)[nH]1	11	2.0*[inhibitor]	-17	12	2.0*[inhibitor]	94	-1	91
CC1CCCN(S(=O)(=O)c2ccc(NC(=O)C3CCN(C(=O)c4ccco4)CC3)cc2)C1 (stereo not drawn)	-6	101	3	7	102	x	x	x
COc1ccc(NC(=O)CSc2nnc(Cn3cnc([N+](=O)[O-])n3)n2C)cc1	9	41*[inhibitor]	1	11	77	100	-3	101
CCN(CC)S(=O)(=O)c1cc(C(=O)Nc2cc(Cl)ccc2N2CCN(C)CC2)ccc1Cl	-2	109	24	11	161*	150	33	108
NC(=O)C1(Nc2ccc(Cl)cc2)CCCC1	13	x	x	3	x	x	x	x
O=C(CC(O)(CC(=O)OCc1ccccc1)C(=O)OCc1ccccc1)OCc1ccccc1	5	x	x	-5	x	x	x	x
O=C(/C=C/[C@H]1O[C@@H](n2ccc(=O)[nH]c2=O)[C@H](O)[C@@H]1O)NCc1cccnc1	-7	x	x	-7	x	x	x	x
O=C(Oc1cccccc1=O)c1ccccc1	2	96	-9	-11	95	x	x	x
Cc1cc(-c2nn(-c3ccccc3F)cc2CNCCc2cnc[nH]2)c(C)s1	-11	112	39	1	148*	130	17	106
CCOC(=O)/C=C1\Nc2ccccc2SC1=O	11	2.0*[inhibitor]	-18	-12	2.0*[inhibitor]	103	-4	100
CCNC(=O)C1(C)CCCN1C(=O)c1cnc2ccccc2n1 (stereo not drawn)	4	x	x	15	x	x	x	x
Cc1ccc(O)c(Cc2cc(C)cc(Cc3cc(C)ccc3O)c2O)c1	2	x	x	11	x	x	x	x
Cc1cccc(C)c1NC(=O)C(c1ccc(-c2ccccc2)cc1)n1c(=O)c(-c2cc3ccccc3[nH]2)nc2ccccc21 (stereo not drawn)	-15	x	x	5	x	x	x	x
Cc1c(CN2CCC(CO)(Cc3cccc(C(F)(F)F)c3)CC2)c2ccccc2n1C	2	108	44	10	165*	137	11	99
Cc1ccc(N2CC(C(=O)NCc3nnnn3-c3ccc(C)c(C)c3)CC2=O)cc1 (stereo not drawn)	0	104	1	-7	104	x	x	x
FC(F)(F)c1cc(CCN2CCNC[C@@H]2Cc2ccccc2)cc(C(F)(F)F)c1	-6	113	15	4	146*	136	39	111
c1ccc(CN(CC2=NCCN2)c2ccccc2)cc1	-5	92	5	9	105	x	x	x
CNC(=O)CSc1nnc(-c2ccco2)n1-c1cc(C)ccc1C	9	103	32*	-5	106	110	0	106
O=C(Nc1ccc(Cl)cc1)Nc1ccc2c(c1)N1CCN=C1S2	0	100	14	29	141*	143	27	104
Fc1cccc(Nc2nc3ccccc3n3nnnc23)c1	-23	107	3	-18	105	x	x	x
CC(C)(C)C(=O)OCc1nc(-c2ccc(F)cc2)cs1	-12	54	-24	-12	44*[inhibitor]	94	-11	95
Cc1cc(C)cc(N(C(=O)c2cc3ccccc3oc2=O)C2C=CS(=O)(=O)C2)c1 (stereo not drawn)	-6	141*	0	0	110	106	2	101

From PubChem BioAssay
